In PubChem BioAssay:
A number with no mark means an inactive call. For some of these results: Entries with a potency or affinity are not part of this list. The source made the active and inactive calls. Unless noted, the rule behind the calls is not given here.

What was measured:
[1] = antimalarial activity against Dd2 strain (AID 2302;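 active = growth inhibition above 50% at the single 2 µM test dose, taken to imply half-maximal potency below 2 µM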;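 note: 0% = DMSO untreated growth and 100% = chloroquine plus artemisinin killed control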); settings: P. falciparum Dd2 in RBCs, LDH growth readout, 72 h; at 2 µM; stronger effect = higher value
[2] = human hepatoma cell viability loss – ATP luminescence, cytotoxicity control for P. falciparum antimalarial project, primary screen (AID 2303;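 active = inhibition above 50%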;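 note: 0% = DMSO wells and 100% = digitonin-killed cells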); settings: HepG2 viability, 24-48 h, at 10 µM, stronger effect = higher value
[3] = target: L-lactate dehydrogenase (Plasmodium falciparum (isolate CDC / Honduras)) (UniProt Q27743); experiment: PfLDH activity inhibition – cell lysate, 3D7 strain, counter-screen for P. falciparum growth inhibition project (AID 2304);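 note: 0% = vehicle and 100% = reference inhibitor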; settings: P. falciparum 3D7 crude extract, LDH APAD/NBT absorbance; at 2 µM; stronger effect = higher value
Sequence of L-lactate dehydrogenase (Plasmodium falciparum (isolate CDC / Honduras)) (Q27743 whole entry, looked up): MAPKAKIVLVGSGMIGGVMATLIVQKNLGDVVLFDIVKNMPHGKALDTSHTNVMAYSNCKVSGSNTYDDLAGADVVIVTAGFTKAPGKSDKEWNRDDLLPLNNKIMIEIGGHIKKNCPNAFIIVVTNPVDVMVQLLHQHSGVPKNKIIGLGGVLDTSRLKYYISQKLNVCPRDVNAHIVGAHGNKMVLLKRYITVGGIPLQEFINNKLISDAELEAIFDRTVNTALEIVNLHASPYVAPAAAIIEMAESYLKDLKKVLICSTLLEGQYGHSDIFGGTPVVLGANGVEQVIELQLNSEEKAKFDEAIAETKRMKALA

[4] = inhibition of 3D7 malaria parasite growth – strain 3D7 (AID 2306);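 note: 0% = DMSO wells and 100% = chloroquine plus artemisinin control wells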; settings: P. falciparum 3D7 erythrocytic growth, LDH absorbance, 72 h; at 2 µM; stronger effect = higher value
[5] = target: Calcium-dependent protein kinase 1 (Plasmodium falciparum (isolate 3D7)) (UniProt P62344); experiment: PfCDPK1 kinase inhibitors, biochemical, TCAMS library (AID 1159585; cut-off not given, nearly all actives have IC50 up to about 0.98 µM;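 note: inhibitors leave more ATP so luminescence rises with inhibition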); settings: recombinant PfCDPK1, Kinase-Glo ATP depletion luminescence
Sequence of Calcium-dependent protein kinase 1 (Plasmodium falciparum (isolate 3D7)) (P62344 whole entry, looked up): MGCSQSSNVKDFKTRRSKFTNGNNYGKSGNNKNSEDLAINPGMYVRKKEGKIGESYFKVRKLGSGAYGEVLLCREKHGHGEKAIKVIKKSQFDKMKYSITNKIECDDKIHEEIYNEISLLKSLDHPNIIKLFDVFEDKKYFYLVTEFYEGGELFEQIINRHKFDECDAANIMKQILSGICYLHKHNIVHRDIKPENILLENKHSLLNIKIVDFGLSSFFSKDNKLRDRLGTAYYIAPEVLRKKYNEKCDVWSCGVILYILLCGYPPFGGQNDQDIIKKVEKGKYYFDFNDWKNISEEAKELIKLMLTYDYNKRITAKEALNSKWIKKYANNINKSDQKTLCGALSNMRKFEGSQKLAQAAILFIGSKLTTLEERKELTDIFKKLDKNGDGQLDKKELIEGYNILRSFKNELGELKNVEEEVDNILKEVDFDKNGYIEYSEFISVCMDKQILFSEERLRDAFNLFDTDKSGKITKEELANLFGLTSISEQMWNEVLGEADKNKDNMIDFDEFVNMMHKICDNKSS

[6] = target: Plasmodium falciparum protein kinase 6 (PK6, PF3D7_1337100) (UniProt Q8IDW1); experiment: PfPK6 kinase inhibitors, biochemical, TCAMS library (AID 1159586); settings: recombinant PfPK6, Kinase-Glo ATP depletion luminescence
Sequence of Plasmodium falciparum protein kinase 6 (PK6, PF3D7_1337100) (Q8IDW1 1-305): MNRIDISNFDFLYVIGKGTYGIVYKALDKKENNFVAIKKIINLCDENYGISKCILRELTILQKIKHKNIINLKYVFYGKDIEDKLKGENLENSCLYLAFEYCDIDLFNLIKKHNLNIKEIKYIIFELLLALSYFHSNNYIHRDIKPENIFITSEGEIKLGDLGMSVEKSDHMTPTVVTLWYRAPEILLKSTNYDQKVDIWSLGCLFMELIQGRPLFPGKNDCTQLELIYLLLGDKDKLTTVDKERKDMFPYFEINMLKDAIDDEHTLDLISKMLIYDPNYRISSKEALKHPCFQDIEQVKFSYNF

[7] = target: Protein kinase 7 (PK7), Plasmodium falciparum 3D7 (PF3D7_0213400) (UniProt Q7YTF7); experiment: inhibition of Plasmodium PK7 catalytic activity – biochemical, TCAMS antimalarial set, Kinase-Glo luminescence (AID 1159587); settings: recombinant PfPK7, Kinase-Glo ATP depletion luminescence
Sequence of Protein kinase 7 (PK7), Plasmodium falciparum 3D7 (PF3D7_0213400) (Q7YTF7 1-343): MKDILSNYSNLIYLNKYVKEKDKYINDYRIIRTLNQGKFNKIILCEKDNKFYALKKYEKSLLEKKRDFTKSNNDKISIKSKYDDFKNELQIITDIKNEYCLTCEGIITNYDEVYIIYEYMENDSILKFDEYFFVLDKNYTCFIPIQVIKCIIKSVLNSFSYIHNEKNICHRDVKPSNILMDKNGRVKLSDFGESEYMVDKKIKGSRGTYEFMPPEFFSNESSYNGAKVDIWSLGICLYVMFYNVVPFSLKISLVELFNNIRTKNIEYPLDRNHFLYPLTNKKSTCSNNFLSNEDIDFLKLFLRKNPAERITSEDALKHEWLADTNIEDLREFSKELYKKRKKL

[8] = target: Calcium-dependent protein kinase 4 (Plasmodium falciparum (isolate 3D7)) (UniProt Q8IBS5); experiment: PfCDPK4 kinase inhibitors, biochemical, TCAMS library (AID 1159588; cut-off not given, nearly all actives have IC50 up to about 0.91 µM); settings: recombinant PfCDPK4, Kinase-Glo ATP depletion luminescence
Sequence of Calcium-dependent protein kinase 4 (Plasmodium falciparum (isolate 3D7)) (Q8IBS5 whole entry, looked up): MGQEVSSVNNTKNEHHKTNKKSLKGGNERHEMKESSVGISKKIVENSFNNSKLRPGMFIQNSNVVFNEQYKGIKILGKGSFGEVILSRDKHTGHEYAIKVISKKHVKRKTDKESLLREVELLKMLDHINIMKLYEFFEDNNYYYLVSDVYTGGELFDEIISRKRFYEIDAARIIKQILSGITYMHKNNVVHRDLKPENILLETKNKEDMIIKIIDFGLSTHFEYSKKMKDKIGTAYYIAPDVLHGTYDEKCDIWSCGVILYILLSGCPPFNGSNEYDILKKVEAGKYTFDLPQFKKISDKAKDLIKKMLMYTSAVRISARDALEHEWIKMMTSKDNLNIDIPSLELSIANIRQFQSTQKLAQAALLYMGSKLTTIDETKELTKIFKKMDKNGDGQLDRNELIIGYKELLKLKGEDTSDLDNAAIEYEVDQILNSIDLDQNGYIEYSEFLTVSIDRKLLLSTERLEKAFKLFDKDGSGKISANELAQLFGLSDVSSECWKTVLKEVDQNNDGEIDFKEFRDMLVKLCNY

Compound | growth inhibition [1] | inhibition [2] | inhibition [3] [%] | growth inhibition [4] | outcome [5] | outcome [6] | outcome [7] | outcome [8]
CCCCOC(=O)C1=C(C)NC2=C(C(=O)CCC2)C1c1ccc(OC)c(Br)c1 (stereo not given) | 87% (active) | 5% | -4 | 93% (active) | inactive | inactive | inactive | inactive
N#Cc1ccc2c(c1)CCN(CCC1CCC(Nc3ncnc4ccccc34)CC1)C2 (stereo not given) | 96% (active) | 65% (active) | -4 | 101% (active) | inactive | inactive | inactive | inactive
O=c1cc(NCCCNC2CCOc3c(Cl)cc(Cl)cc32)[nH]c2ccccc12 (stereo not given) | 88% (active) | -7% | -3 | 100% (active) | inactive | inactive | inactive | inactive
CCCCCCN=C(N)c1ccc2nc(-c3ccc(O)cc3)[nH]c2c1 | 99% (active) | -3% | 1 | 100% (active) | inactive | inactive | inactive | inactive
CC(C)NCc1ccc(-c2cccc(-c3nc4ccccc4[nH]3)c2)cc1 | 34% | 21% | 0 | 101% (active) | inactive | inactive | inactive | inactive
Cn1cc(CCNc2ccnc(NCCc3coc4ccccc34)n2)c2ccccc21 | 28% | 26% | 6 | 87% (active) | inactive | inactive | inactive | inactive
CCN(CCCN1CCCCC1)c1cc(C)nc(Nc2ccc(OC)cc2)n1 | 24% | 23% | -6 | 100% (active) | inactive | inactive | inactive | inactive
N#Cc1ccc(N[C@@H](CC2CCCCC2)C(=O)N[C@@H]2CCCc3ccccc32)c2ccccc12 | 99% (active) | 12% | -5 | 99% (active) | inactive | inactive | inactive | inactive
Fc1ccc2c(NN=Cc3ccc(Cl)cc3)ccnc2c1 | 99% (active) | 7% | -1 | 101% (active) | inactive | inactive | inactive | inactive
CCNc1cc(C(=O)N[C@@H](Cc2ccccc2)[C@H](O)CNC(C)(C)CCCC(C)C)c(F)c(N2CCCS2(=O)=O)c1 | 97% (active) | -2% | -4 | 98% (active) | inactive | inactive | inactive | inactive
COc1ccc(CNC(=O)C2Cc3ccccc3CN2Cc2ccc3ccccc3c2)cc1 (stereo not given) | 84% (active) | 15% | -8 | 96% (active) | inactive | inactive | inactive | inactive
COc1ccc2nc(N(CCCn3ccnc3)C(=O)C=Cc3cccs3)sc2c1 | 26% | 8% | -3 | 92% (active) | inactive | inactive | inactive | inactive
Cc1ccnc(NC(c2cccc(OCc3ccccc3)c2)c2ccc3cccnc3c2O)c1 (stereo not given) | 88% (active) | 26% | -2 | 95% (active) | inactive | inactive | inactive | inactive
O=C(/C=C/c1ccc(Cl)c(Cl)c1)N1CCC(CCN2CCC(c3c[nH]c4cnccc34)CC2)CC1 | 100% (active) | 93% (active) | -2 | 101% (active) | inactive | inactive | inactive | inactive
OC1CCCN(Cc2cccc(-c3ccc(-c4nc5ccc(C(F)(F)F)cc5[nH]4)cc3)c2)C1 (stereo not given) | 91% (active) | 27% | 4 | 100% (active) | inactive | inactive | inactive | inactive
CC(=O)Oc1cc(C(=O)Nc2ccc(Cl)cc2)cc2ccccc12 | 47% | 16% | -3 | 88% (active) | inactive | inactive | inactive | inactive
CCN(CC)CCN(Cc1ccc(-c2ccc(C(F)(F)F)cc2)nc1)C(=O)Cn1cc(Cc2cnn(C)c2)c(=O)n2nc(-c3ccccc3)cc12 | 95% (active) | 35% | -3 | 97% (active) | inactive | inactive | inactive | inactive
O=C(Nc1cccc(C2=NCCCN2)c1)Nc1cccc(C2=NCCCN2)c1 | 70% (active) | 5% | -6 | 81% (active) | inactive | inactive | inactive | inactive
O=C(N[C@@H](Cc1ccccc1)C(=O)NC1CCCc2ccccc21)c1ccc(O)c(-c2cccc(C(F)(F)F)c2)c1 (stereo not given in full) | 41% | -2% | -1 | 91% (active) | inactive | inactive | inactive | inactive
CCOc1cc2ncnc(Nc3ccc(OCc4ccccc4F)c(Cl)c3)c2cc1OCC | 74% (active) | 4% | -2 | 101% (active) | inactive | inactive | inactive | inactive
